Experiment [1] in a line: hESC survival regulators, cell-based (AID 493140; call rule not given here;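 further: cells exposed to compounds for four days before counting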). Conditions: human embryonic stem cell survival screen; stronger effect = higher value.
Experiment [2] can be described thus: liver-stage malaria parasite growth inhibition, primary screen, cell-based, HepG2, luciferase luminescence, HepG2 viability (AID 624349; in the data active means parasite load remaining mostly below about 12%, no sharp cut-off; inactive means mostly above about 10%;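 further: 100% = mean of DMSO negative control wells on the same plate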). Conditions: P. berghei liver stage in HepG2, luciferase luminescence, concentration not given here; parasite load remaining: stronger effect = lower value; viability: measured here: HepG2 viability without parasites.
The nature of experiment [3]: sensitizers of A549 cells to miR-34 induction, primary screen, imaging, A549 dox-inducible miR-34, nuclei and caspase counts (AID 1347080;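 active means compounds whose cell count with miR-34 switched on is under 0.7 times the count with it off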). Conditions: A549 miR-34 inducible, Hoechst nuclei count, 48 h.
A short description of experiment [4]: survival rescue of mitochondrial mutant cells in low glucose, primary screen, MELAS cybrids, Rieske KO mouse fibroblasts, CellTiter-Glo (AID 1508586;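 further: z relative to plate mean and SD of compound and empty wells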). (Cellular ATP, detected with luciferase, serves as a proxy for viable cell number.)
Where [5] appears, read: stronger effect = lower value, cell number ratio, induced over uninduced.
[6] abbreviates: measured here: relative caspase fold change +Dox/-Dox.
The mark [7] stands for this setting: measured here: total cells with miR-34 induction, stronger effect = lower value.
Where [8] appears, read: measured here: total cells without miR-34 induction.
The mark [9] stands for this setting: MELAS cybrid survival, CellTiter-Glo 48 h, stronger effect = higher value.
[10] abbreviates: Rieske KO mouse fibroblast survival, CellTiter-Glo 72 h.

Several values for one entry are separate records, joined by “and”; a condition that tells them apart may be missing. Identical values can stand only once. Activity calls are given as the source filed them.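 How the source made its calls, unless noted: active means mean z-score across replicates of 1.96 or higher in either the MELAS or the Rieske mutant cell line; inactive means the rest.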

Take `CCC(=O)OCC(=O)C1(OC(=O)CC)[C@H](C)C[C@H]2[C@H]3[C@H]([C@@H](O)C[C@@]21C)[C@@]1(C)C=CC(=O)C=C1C[C@H]3Cl` (some centres not stated): the survival in experiment [1] is 4.33 (inactive). Further, in experiment [2], the parasite load remaining is 104% (inactive). The viability in experiment [2] came out at 97.3%. Further, the fold change in experiment [3] (setting [5]) was 0.785 (inactive); in experiment [3] (setting [6]), 1.32. The cell count in experiment [3] (setting [7]) stood at 6260; in experiment [3] (setting [8]) it was 7980. The z-score was 0.535 (inactive) in experiment [4] (setting [9]) and 0.903 in experiment [4] (setting [10]).
As to `CCCC(=O)Nc1ncnc2c1ncn2[C@@H]1O[C@@H]2OP(=O)(O)OC[C@H]2[C@H]1OC(=O)CCC`, the parasite load remaining in experiment [2] is 71.6% (inactive). Besides, the viability in experiment [2] came to 101%. In addition, the fold change was 0.912 (inactive) in experiment [3] (setting [5]) and 1.18 in experiment [3] (setting [6]). Moreover, the cell count in experiment [3] (setting [7]) was determined as 9650; in experiment [3] (setting [8]), 10600. Moreover, the figures for the z-score in experiment [4] (setting [9]) and in experiment [4] (setting [10]) were 0.66 (inactive) and 0.0496, respectively.
Consider `CC(=O)N(CC(C)C(=O)O)c1c(I)cc(I)c(N)c1I` (configuration not stated), for which the survival in experiment [1] is 3.33 (inactive). For the same molecule, the parasite load remaining in experiment [2] was 76.2% (inactive). The viability in experiment [2] was determined as 95.9%. For the same molecule, the fold change in experiment [3] (setting [5]) is 0.901 (inactive); in experiment [3] (setting [6]), 1.42. In addition, the values for the cell count in experiment [3] (setting [7]) and in experiment [3] (setting [8]) were 9460 and 10500, respectively. For the same molecule, the z-score is 0.846 (inactive) in experiment [4] (setting [9]) and 0.109 in experiment [4] (setting [10]).
`C=CC[N@@+]12CC[C@]34c5ccccc5N5/C=C6\C7N(/C=C(\C53)[C@@H](C[C@@H]41)/C(=C/CO)C2)c1ccccc1[C@@]71CC[N@@+]2(CC=C)C/C(=C\CO)[C@@H]6C[C@@H]12` (some centres not stated): in experiment [2], the parasite load remaining was 122% (inactive). In experiment [2], the viability amounted to 74.4%. Moreover, the fold change was 0.909 (inactive) in experiment [3] (setting [5]) and 0.771 in experiment [3] (setting [6]). The figures for the cell count in experiment [3] (setting [7]) and in experiment [3] (setting [8]) were 9290 and 10200, respectively. Also, the values for the z-score in experiment [4] (setting [9]) and in experiment [4] (setting [10]) were 0.0835 (inactive) and -0.352, respectively.
In the case of `CN(C)CC/C=C1\c2ccccc2CSc2ccccc21`, in experiment [2], the parasite load remaining was 36.7% (inactive). In addition, in experiment [2], the viability worked out at 110%. For the same molecule, the figures for the fold change in experiment [3] (setting [5]) and in experiment [3] (setting [6]) were 0.831 (inactive) and 1.19, respectively. In addition, the figures for the cell count in experiment [3] (setting [7]) and in experiment [3] (setting [8]) were 6880 and 8280, respectively. The z-score in experiment [4] (setting [9]) was -0.0112 (inactive); in experiment [4] (setting [10]) it was -0.183.
For the molecule `CO[C@@H]1[C@@H](O[C@@H]2O[C@H](C)[C@@H](O[C@H]3C[C@@](C)(OC(=O)CC(C)C)[C@@H](O)[C@H](C)O3)[C@H](N(C)C)[C@H]2O)[C@@H](CC=O)C[C@@H](C)[C@@H](O)/C=C/C=C/C[C@@H](C)OC(=O)C[C@H]1OC(C)=O`, the parasite load remaining in experiment [2] is 40.7% (inactive). The viability in experiment [2] amounted to 45.1%. The fold change in experiment [3] (setting [5]) was 0.924 (inactive); in experiment [3] (setting [6]), 0.331. Also, the values for the cell count in experiment [3] (setting [7]) and in experiment [3] (setting [8]) were 7880 and 8530, respectively. The z-score in experiment [4] (setting [9]) is -0.757 (inactive); in experiment [4] (setting [10]), -0.227.
Regarding `CC(=O)Nc1c(I)c(C(=O)N[C@H]2C(O)O[C@H](CO)[C@@H](O)[C@@H]2O)c(I)c(N(C)C(C)=O)c1I` (some centres not stated), the parasite load remaining in experiment [2] is 113% (inactive). Moreover, the viability in experiment [2] is 109%. Moreover, the figures for the fold change in experiment [3] (setting [5]) and in experiment [3] (setting [6]) were 0.901 (inactive) and 1.22, respectively. In addition, the cell count in experiment [3] (setting [7]) is 9390; in experiment [3] (setting [8]), 10400. Also, the z-score is 0.559 (inactive) in experiment [4] (setting [9]) and 0.37 in experiment [4] (setting [10]).
On to `COC(=O)Nc1nc2ccc(SC(C)C)cc2[nH]1`, for which the survival in experiment [1] was 0.5 (inactive). For the same molecule, the parasite load remaining in experiment [2] is 92.8% (inactive). In addition, the viability in experiment [2] was 74.8%. Also, the fold change in experiment [3] (setting [5]) is 0.996 (inactive); in experiment [3] (setting [6]) it was 0.586. Besides, the cell count was found to be 1650 in experiment [3] (setting [7]) and 1660 in experiment [3] (setting [8]). In addition, the z-score in experiment [4] (setting [9]) was -2.13 (inactive); in experiment [4] (setting [10]) it was 1.04.
On to `NC[C@H]1O[C@H](OC2[C@@H](N)C[C@@H](N)[C@H](O)[C@H]2O[C@@H]2O[C@H](CO)[C@@H](O)[C@H]2O)[C@H](N)[C@@H](O)[C@@H]1O` (some centres not stated), for which the parasite load remaining in experiment [2] is 77.5% (inactive). Also, the viability in experiment [2] came to 92.8%. Besides, the fold change in experiment [3] (setting [5]) was 1.02 (inactive); in experiment [3] (setting [6]), 0.629. Further, the cell count in experiment [3] (setting [7]) is 9070; in experiment [3] (setting [8]) it was 8900. In addition, the z-score in experiment [4] (setting [9]) is -0.509 (inactive); in experiment [4] (setting [10]), 0.171.
In the case of `CC[N+](CC)(CC)CCC(O)(c1ccccc1)C1CCCCC1` (configuration not stated), the survival in experiment [1] was 3.08 (inactive). Moreover, the parasite load remaining in experiment [2] is 97.4% (inactive). The viability in experiment [2] was 92.1%. Moreover, the results for the fold change in experiment [3] (setting [5]) and in experiment [3] (setting [6]) were 0.878 (inactive) and 0.741, respectively. Moreover, the cell count in experiment [3] (setting [7]) is 8200; in experiment [3] (setting [8]) it was 9350. For the same molecule, the z-score was -0.675 (inactive) in experiment [4] (setting [9]) and -0.626 in experiment [4] (setting [10]).
Consider `CCC(=O)[C@@]1(C)[C@H](C)C[C@H]2[C@@H]3CCC4=CC(=O)C=C[C@]4(C)[C@H]3[C@@H](O)C[C@@]21C`, for which the survival in experiment [1] is 5.08 (inactive). Besides, the parasite load remaining in experiment [2] was 104% (inactive). Also, the viability in experiment [2] is 73.1%. Further, the fold change in experiment [3] (setting [5]) is 0.901 (inactive); in experiment [3] (setting [6]) it was 0.845. Also, the cell count is 7190 in experiment [3] (setting [7]) and 7980 in experiment [3] (setting [8]). Also, the z-score in experiment [4] (setting [9]) was -0.53 (inactive); in experiment [4] (setting [10]), 0.51.
Consider `COc1cc(N)c(Cl)cc1C(=O)N[C@H]1CCN(CCCOc2ccc(F)cc2)C[C@H]1OC`, for which the parasite load remaining in experiment [2] is 43.8% (inactive). For the same molecule, in experiment [2], the viability was 91.1%. The fold change in experiment [3] (setting [5]) was 0.886 (inactive); in experiment [3] (setting [6]) it was 2.08. The cell count in experiment [3] (setting [7]) was 7400; in experiment [3] (setting [8]), 8350. Moreover, the z-score in experiment [4] (setting [9]) is -0.0533 (inactive); in experiment [4] (setting [10]), 0.31.
In the case of `CC[C@@]1([C@@H]2O[C@@H]([C@H]3O[C@@](O)(CO)[C@H](C)C[C@@H]3C)C[C@@H]2C)CC[C@H]([C@]2(C)CC[C@]3(C[C@H](O)[C@@H](C)[C@@H]([C@@H](C)[C@@H](OC)[C@H](C)C(=O)O)O3)O2)O1` (stereo in doubt), in experiment [2], the parasite load remaining was -0.09% (active). Besides, in experiment [2], the viability was 93.8%. The figures for the fold change in experiment [3] (setting [5]) and in experiment [3] (setting [6]) were 0.901 (inactive) and 1.01, respectively. For the same molecule, the cell count in experiment [3] (setting [7]) was determined as 2780; in experiment [3] (setting [8]), 3090. Also, the z-score is -2.78 (inactive) in experiment [4] (setting [9]) and -1.77 in experiment [4] (setting [10]).
`C=CC1=C(C(=O)O)N2C(=O)[C@@H](NC(=O)/C(=N\OCC(=O)O)c3csc(N)n3)[C@H]2SC1`: the parasite load remaining in experiment [2] was 141% (inactive). Besides, the viability in experiment [2] stood at 105%. Further, the fold change in experiment [3] (setting [5]) is 0.851 (inactive); in experiment [3] (setting [6]), 1.38. Moreover, the values for the cell count in experiment [3] (setting [7]) and in experiment [3] (setting [8]) were 8960 and 10500, respectively. For the same molecule, the z-score in experiment [4] (setting [9]) was 0.308 (inactive); in experiment [4] (setting [10]) it was 0.0804.
On to `O=C1NC(=O)C(=Cc2ccc(-c3ccc(F)cc3O)o2)S1`, for which the fold change is 0.91 (inactive) in experiment [3] (setting [5]) and 0.626 in experiment [3] (setting [6]). The results for the cell count in experiment [3] (setting [7]) and in experiment [3] (setting [8]) were 8670 and 9530, respectively. Further, the values for the z-score in experiment [4] (setting [9]) and in experiment [4] (setting [10]) were -0.351 (inactive) and -0.0319, respectively.
Turning to `C=C1c2c(Cl)ccc(O)c2C(O)=C2C(=O)[C@]3(O)C(O)=C(C(N)=O)C(=O)[C@@H](N(C)C)[C@@H]3[C@@H](O)C12` (some centres not stated), the parasite load remaining in experiment [2] is 61.4% (inactive). Besides, in experiment [2], the viability was found to be 104%. Moreover, the results for the fold change in experiment [3] (setting [5]) and in experiment [3] (setting [6]) were 0.684 (active) and 2.93, respectively. Further, the cell count in experiment [3] (setting [7]) was found to be 5870; in experiment [3] (setting [8]), 8580. Also, the z-score in experiment [4] (setting [9]) was -2.33 (inactive); in experiment [4] (setting [10]), -2.53.
With `CC1CCN(C(=O)CC#N)CC1N(C)c1ncnc2[nH]ccc12` (configuration not stated), the fold change in experiment [3] (setting [5]) was 0.908 (inactive) and 0.927 (inactive); in experiment [3] (setting [6]) it was 0.692 and 0.73. The cell count in experiment [3] (setting [7]) is 9120 and 9790; in experiment [3] (setting [8]), 10000 and 10600. Further, the z-score in experiment [4] (setting [9]) was -0.285 (inactive) and -0.386 (inactive); in experiment [4] (setting [10]), -0.101 and -0.511.

One may read the viability as a read-out of living cells in per cent, often relative to untreated cells.
